Inconclusive results are not listed. A number with no mark means an inactive call. Active and inactive are the calls of the source. Calls follow the shape of the dose curve; as a rule, active = well fitted inhibition curve with a large enough effect; inconclusive = small, poorly fitted or top-dose-only effect; inactive = no such curve, though single readings can be large or run the other way.
% is scaled to controls: 0 for no effect and ±100 for the full control effect.

The nature of this experiment: Counterscreen qHTS for Identification of Calcium Integrin Binding Protein 1 (CIB1) Competitor. The following applies: series mostly up to 114 µM; activity, negative = inhibition: at the top concentration. Summed up:
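Counterscreen FP assay: CIB1-GST 1 uM in 5 mM HEPES pH 7.4, 125 mM NaCl, 5 mM CaCl2, 0.01% Tween20, with compounds up to 114 uM for 15 min, then 100 nM FITC-labelled scrambled peptide, 15 min, polarization read ex 480/em 540.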
In general terms: Counterscreens check selectivity or assay interference.
Consider `C=C(CC)C(=O)c1ccc(OCC(=O)O)c(Cl)c1Cl`, for which the “activity, negative = inhibition” value was -29.6%.
`Cc1ccc(C(=O)NC(c2ccco2)c2cc(Cl)c3cccnc3c2O)cc1` (stereo unspecified): the “activity, negative = inhibition” value is 37.6%.
Still for that read-out and setting: for `CSc1cc2c(s1)c1cnn(Cc3cccc(N)c3)c(=O)c1n2C` the value was -44.6%; for `O=C(Cc1ccccc1)NC(c1ccco1)c1cc(Cl)c2cccnc2c1O` (stereo unspecified), 50.2%.
As for `O=c1c(O)c(-c2ccc(O)c(O)c2)oc2cc(O)cc(O)c12`, the Potency entry is “inactive”.
Take `Cc1cc(NS(=O)(=O)c2ccc(NC(=O)Cc3ccc(F)c(Cl)c3)cc2)no1`: the “activity, negative = inhibition” value was -12.5%.
Consider `NC(=O)c1ccnc2c(O)cccc12`, for which the “activity, negative = inhibition” value is -3.57%.
On to `COC(=O)c1ccc2c(c1)S(=O)(=O)N=C2Sc1cc(C)ccc1C`, for which the “activity, negative = inhibition” value was -4.21%.
With `CCC(=O)NC(c1cccs1)c1cc(Br)c2cccnc2c1O` (stereo unspecified), the “activity, negative = inhibition” value was -17.2%.
Still for that read-out and setting: for `O=c1[nH]nc(Sc2ncc([N+](=O)[O-])s2)n1-c1ccc2c(c1)OCCO2` the value was 11.8% [at 229 µM]; for `C[n+]1cc2c3c(ccc2c2ccc4cc5c(cc4c21)OCO5)OCO3`, 0.97% [at 57.1 µM].
Consider `Cc1ccc(S(=O)(=O)Nc2cc3c(cc2C(=O)Nc2nc(-c4ccccc4)cs2)OCO3)cc1`, for which the “activity, negative = inhibition” value is 106%.
With `CCc1oc2ccccc2c1C(=O)c1cc(Br)c(O)c(Br)c1`, the “activity, negative = inhibition” value is 49.1%.
On to `Cc1cc(=O)oc2cc(SC3=NS(=O)(=O)c4ccccc43)ccc12`, for which the “activity, negative = inhibition” value was -9.31%.
With `Oc1cccc2cc(C3CC3)cnc12`, the “activity, negative = inhibition” value was -16.4%.
Still for that read-out and setting: next, `O=C1c2cccc(O)c2C(=O)c2c(O)cc(CO)cc21`: 2.61%.

These data come from PubChem BioAssay AID1508619 (National Center for Advancing Translational Sciences (NCATS), 2020).
